# Results as given in PMC11062922 (Nature Chemical Biology, 2023).
# Read-outs that look alike come from different tables or passages of the source.
# Legend:
# Set-up in all cases: species or system human, MV4-11 + K-562 + COLO205 + SK-N-BE2 + OVCAR-8
# ACVR2B = settings: read-out: apparent Kd, compound concentrations: 100 nM and 1000 nM (sheet 'Samples'), n = 1
# DCTPP1 = settings: read-out: apparent Kd; compound concentrations: 100 nM and 1000 nM (sheet 'Samples'), CATDS: 0.10861575043791701; n = 1
# EGFR = settings: read-out: apparent Kd; compound concentrations: 100 nM and 1000 nM (sheet 'Samples'), CATDS: 0.49201381458362498; n = 1
# EPHA5 = settings: read-out: apparent Kd; compound concentrations: 100 nM and 1000 nM (sheet 'Samples'), CATDS: 0.108805216819128; n = 1
# EPHB4 = settings: read-out: apparent Kd; compound concentrations: 100 nM and 1000 nM (sheet 'Samples'), CATDS: 0.19010178021007501; n = 1
# PRKD1 = settings: read-out: apparent Kd; compound concentrations: 100 nM and 1000 nM (sheet 'Samples'), CATDS: 0.12094331971113; n = 1
# RET = settings: read-out: apparent Kd, compound concentrations: 100 nM and 1000 nM (sheet 'Samples'), n = 1
# FLT3 = settings: read-out: apparent Kd, compound concentrations: 100 nM and 1000 nM (sheet 'Samples'), n = 1
# FLT4 = settings: read-out: apparent Kd, compound concentrations: 100 nM and 1000 nM (sheet 'Samples'), n = 1
# PDGFRB = settings: read-out: apparent Kd; compound concentrations: 100 nM and 1000 nM (sheet 'Samples'), CATDS: 0.185767501667575; n = 1
# DJA1 = tested on: T1, DJA1; settings: read-out: apparent Kd; compound concentrations: 100 nM and 1000 nM (sheet 'Samples'), CATDS: 0.27071673816178898; n = 1
# T1 construct: gene DNAJA1
# PIK3CD = settings: read-out: apparent Kd; compound concentrations: 100 nM and 1000 nM (sheet 'Samples'), CATDS: 0.64872041714686801; n = 1
# PI4KB = settings: read-out: apparent Kd; compound concentrations: 100 nM and 1000 nM (sheet 'Samples'), CATDS: 0.57979233132980301; n = 1
# PIP4K2C = settings: read-out: apparent Kd; compound concentrations: 100 nM and 1000 nM (sheet 'Samples'), CATDS: 0.38663089306687698; n = 1
# AURKA = settings: read-out: apparent Kd; compound concentrations: 100 nM and 1000 nM (sheet 'Samples'), CATDS: 0.17816442953383199; n = 1
# AURKB = settings: read-out: apparent Kd; compound concentrations: 100 nM and 1000 nM (sheet 'Samples'), CATDS: 0.16275021162643; n = 1
# CDKL5 = settings: read-out: apparent Kd; compound concentrations: 100 nM and 1000 nM (sheet 'Samples'), CATDS: 3.9289785265400001E-2; n = 1
# FGFR1 = settings: read-out: apparent Kd; compound concentrations: 100 nM and 1000 nM (sheet 'Samples'), CATDS: 3.3147223570266997E-2; n = 1
# GSK3A = settings: read-out: apparent Kd; compound concentrations: 100 nM and 1000 nM (sheet 'Samples'), CATDS: 0.17602991696345399; n = 1
# GSK3B = settings: read-out: apparent Kd; compound concentrations: 100 nM and 1000 nM (sheet 'Samples'), CATDS: 0.14122707507865501; n = 1
# MAP3K1 = settings: read-out: apparent Kd; compound concentrations: 100 nM and 1000 nM (sheet 'Samples'), CATDS: 3.7364470577418298E-2; n = 1
# MAP3K5 = settings: read-out: apparent Kd; compound concentrations: 100 nM and 1000 nM (sheet 'Samples'), CATDS: 2.9017198987143701E-2; n = 1
# MAPK10 = settings: read-out: apparent Kd; compound concentrations: 100 nM and 1000 nM (sheet 'Samples'), CATDS: 3.1635267678624499E-2; n = 1
# MAPK9 = settings: read-out: apparent Kd; compound concentrations: 100 nM and 1000 nM (sheet 'Samples'), CATDS: 4.3387929743655899E-2; n = 1
# NQO2 = settings: read-out: apparent Kd; compound concentrations: 100 nM and 1000 nM (sheet 'Samples'), CATDS: 5.8964681911963503E-2; n = 1
# NUAK1 = settings: read-out: apparent Kd; compound concentrations: 100 nM and 1000 nM (sheet 'Samples'), CATDS: 3.13847647871121E-2; n = 1
# PLK4 = settings: read-out: apparent Kd; compound concentrations: 100 nM and 1000 nM (sheet 'Samples'), CATDS: 5.2678675037883101E-2; n = 1
# PRKAA2 = settings: read-out: apparent Kd; compound concentrations: 100 nM and 1000 nM (sheet 'Samples'), CATDS: 3.01302788001056E-2; n = 1
# SLK = settings: read-out: apparent Kd; compound concentrations: 100 nM and 1000 nM (sheet 'Samples'), CATDS: 2.96585498316322E-2; n = 1
# STK10 = settings: read-out: apparent Kd; compound concentrations: 100 nM and 1000 nM (sheet 'Samples'), CATDS: 4.4384834768784902E-2; n = 1
# STK16 = settings: read-out: apparent Kd; compound concentrations: 100 nM and 1000 nM (sheet 'Samples'), CATDS: 3.04344636095151E-2; n = 1
# TEC = settings: read-out: apparent Kd; compound concentrations: 100 nM and 1000 nM (sheet 'Samples'), CATDS: 3.6245892865131898E-2; n = 1
# TTN = settings: read-out: apparent Kd; compound concentrations: 100 nM and 1000 nM (sheet 'Samples'), CATDS: 3.6738161320686101E-2; n = 1
smiles,measurement,setting,value
COc1cc2ncnc(Nc3cccc(Cl)c3F)c2cc1O[C@H]1CC[C@@]2(CC1)NCCNC2=O [BI00113608],potency estimated from few doses,ACVR2B; CATDS: 0.10934684571165,1.66 µM
same,potency estimated from few doses,DCTPP1,1.7 µM
same,potency estimated from few doses,EGFR,0.0853 µM
same,potency estimated from few doses,EPHA5,1.69 µM
same,potency estimated from few doses,EPHB4,0.421 µM
same,potency estimated from few doses,PRKD1,1.22 µM
same,potency estimated from few doses,RET; CATDS: 0.16960231572365,0.534 µM
CC(=O)Nc1ccc(COc2ccc(Nc3ccnc4cc(-c5ccccn5)ccc34)cc2)cc1.Cl [GW440148A],potency estimated from few doses,ACVR2B; CATDS: 0.26489055890019297,0.482 µM
same,potency estimated from few doses,FLT3; CATDS: 0.189547770315381,1.25 µM
same,potency estimated from few doses,FLT4; CATDS: 0.63854178875025103,0.0885 µM
same,potency estimated from few doses,PDGFRB,1.34 µM
Fc1cc(Cl)ccc1Nc1ccnc2cc(I)ccc12 [GW551191X],potency estimated from few doses,ACVR2B; CATDS: 0.26563205076169,1.34 µM
same,potency estimated from few doses,DJA1,1.26 µM
same,potency estimated from few doses,PIK3CD,0.203 µM
CNc1ncnc2[nH]ncc12 [SKF-18355],potency estimated from few doses,ACVR2B; CATDS: 0.43951319986121201,1.91 µM
same,potency estimated from few doses,PI4KB,1.08 µM
Cl.NC(=O)c1cccc(Nc2nccc(Nc3cccc(F)c3)n2)c1 [GW759710A],potency estimated from few doses,ACVR2B; CATDS: 0.70743681093709798,0.45 µM
same,potency estimated from few doses,PIP4K2C,1.73 µM
Cc1ccc(Nc2ccnc(Nc3ccc(C)c(F)c3)n2)cc1O.Cl [GW582868A],potency estimated from few doses,ACVR2B; CATDS: 1,0.664 µM
Cc1[nH]nc2c1N=C(c1ccccc1F)c1cc(C(N)=O)ccc1N2 [RO0282586-000],potency estimated from few doses,ACVR2B; CATDS: 3.5760557024692601E-2,1 µM
same,potency estimated from few doses,AURKA,0.03 µM
same,potency estimated from few doses,AURKB,0.0345 µM
same,potency estimated from few doses,CDKL5,0.749 µM
same,potency estimated from few doses,FGFR1,1.3 µM
same,potency estimated from few doses,FLT3; CATDS: 3.2008123306219403E-2,1.48 µM
same,potency estimated from few doses,FLT4; CATDS: 9.9526112559891702E-2,0.0828 µM
same,potency estimated from few doses,GSK3A,0.0305 µM
same,potency estimated from few doses,GSK3B,0.0436 µM
same,potency estimated from few doses,MAP3K1,0.873 µM
same,potency estimated from few doses,MAP3K5,2.23 µM
same,potency estimated from few doses,MAPK10,1.55 µM
same,potency estimated from few doses,MAPK9,0.564 µM
same,potency estimated from few doses,NQO2,0.259 µM
same,potency estimated from few doses,NUAK1,1.6 µM
same,potency estimated from few doses,PLK4,0.34 µM
same,potency estimated from few doses,PRKAA2,1.89 µM
same,potency estimated from few doses,RET; CATDS: 5.3147422630729399E-2,0.333 µM
same,potency estimated from few doses,SLK,2.02 µM
same,potency estimated from few doses,STK10,0.53 µM
same,potency estimated from few doses,STK16,1.81 µM
same,potency estimated from few doses,TEC,0.96 µM
same,potency estimated from few doses,TTN,0.92 µM
